Results filed as inconclusive are left out. Activity calls are given as the source filed them. Calls come from the whole dose curve; as a rule, active = well fitted cell-killing curve with a large enough effect; inconclusive = small, poorly fitted or top-dose-only effect, or effect the other way; inactive = no such curve, though single readings can be large or run the other way.
Potency is the fitted concentration of half-maximal effect.

This experiment in a line: qHTS of pediatric cancer cell lines to identify multiple opportunities for drug repurposing: Confirmatory screen for Saos-2 cells (AID 1347127). Note: nearly all actives have a fitted effect of over 60% in size. The settings on record: Saos-2 osteosarcoma cell viability; series mostly up to 45.9 µM; activity change, negative = cytotoxic: at the top concentration. The source says: Drug repurposing or repositioning has been offered as a strategy for drug development in oncology programs. This approach has special potential for childhood cancers and other rare or orphan diseases, where the expected return on new drug development has been a disincentive to pharmaceuticals.
In this project we exploit the poly-pharmacology of drugs to discover new indications via phenotypic screening of a panel of 19 well-characterized cell lines derived from solid tumors seen in children and adolescents. The goal is to identify approved drugs with previously unrecognized anticancer properties that has the potential to reveal new mechanisms and biological processes involved in carcinogenesis or drug resistance. We employed a titration-based paradigm (quantitative high-throughput screening or qHTS), where all compounds were tested at multiple concentrations for their effect on cell viability. Concentration-response curves (CRCs) were derived directly from the primary screen, and both potency and efficacy values were used to identify compounds with robust bioactivity profiles. We screened the NIH Chemical Genomics Center (NCGC) Pharmaceutical Collection (NPC) and Mechanism Interrogation Plate (MIPE) small molecule collections of approved and investigational compounds against these cell lines; and measured metabolically active cells after 48 hours of compound treatment as a proxy for cell viability.
Assay Submitter: Nathalia J. Martinez, National Center for Advancing Translational Sciences, National Institutes of Health, Rockville, MD, USA; email: natalia.martinez@nih.gov
[1] Shen, M et al. Quantitative high-throughput phenotypic screening of pediatric cancer cell lines identifies multiple opportunities for drug repurposing. Oncotarget 2017 Dec 19;9(4):4758-4772. PMID 29435139.
The cells were obtained from University of North Carolina (UNC), Pediatric Preclinical Testing Program (PPT), and Coriell Institute (CI).
qHTS cell viability assay:
Cells were assayed in growth media at a density of 500-1,000 cells/well. Five microliters of cells were dispensed into 1,536-well, white, solid-bottom, TC-treated plates (Greiner Bio One) using a multidrop dispenser and incubated at 37 degrees C, 5% CO2, under a humidified atmosphere for 5 hours. Twenty-three nanoliters of compounds and controls (neutral control DMSO or positive control bortezomib at final concentration of 2.3 µM) were subsequently transferred by Kalypsys pintool. For primary screens, the MIPE collection was tested at 11-point dilutions (final concentrations range from 0.78 nM to 46 µM) and the NPC collection at 8-point dilutions (final concentrations range from 0.59 nM to 46 µM). Compounds tested in follow-up screens were assayed at 11-point dilutions. Cells were incubated for 48 hours, followed by addition of 3 µL of CellTiter-Glo (Promega). After a 15 min incubation at room temperature, samples were analyzed for luminescence intensity using a ViewLux High-throughput CCD imager equipped with clear filters.
(In general: In qHTS, concentration-response curves come from the screen itself.)
Regarding `COc1cccc2c(NCc3ccccc3)nc(-n3c(N)nc4ccccc43)nc12`, the Potency was 9270 nM (active). The same measure, in the same setting: as for `Cc1ccc(C(=O)Nc2cccc(C(F)(F)F)c2)cc1-c1ccc2nc(NCCN3CCOCC3)ncc2c1`, the figure is 8270 nM (active). In the case of `C=CC(=O)Nc1cccc(Oc2nc(Nc3ccc(N4CCN(C)CC4)cc3OC)ncc2Cl)c1`, the Potency is 23300 nM (active). Regarding `COc1cc2nccc(Oc3ccc(NC(=O)C4(C(=O)Nc5ccc(F)cc5)CC4)cc3)c2cc1OC`, the Potency was 18500 nM (active).

Consider `CC[C@@]1(O)C(=O)OCc2c1cc1n(c2=O)Cc2cc3cc(O)ccc3nc2-1`, for which the Potency was 46.5 nM (active).

`CCc1c2c(nc3ccc(O)cc13)-c1cc3c(c(=O)n1C2)COC(=O)[C@]3(O)CC`: the “activity change, negative = cytotoxic” value is 37.9% (inactive). Consider `C[C@@H](Oc1cc(-c2cnn(C3CCNCC3)c2)cnc1N)c1c(Cl)ccc(F)c1Cl`, for which the Potency is 13100 nM (active). `CN(c1ncccc1CNc1nc(Nc2ccc3c(c2)CC(=O)N3)ncc1C(F)(F)F)S(C)(=O)=O`: the Potency was 8270 nM (active). Regarding `CCNC(=O)Nc1ccc2ncc(Nc3ccc(C)cc3)nc2n1`, the “activity change, negative = cytotoxic” value was 17% (inactive).

In the case of `C=C1C(=CC=C2CCC[C@]3(C)[C@@H]([C@H](C)C=C[C@H](C)C(C)C)CC[C@@H]23)C[C@@H](O)C[C@@H]1O`, the “activity change, negative = cytotoxic” value was -11.4% (inactive). For `Cc1c(CN2CCN(S(C)(=O)=O)CC2)sc2c(N3CCOCC3)nc(-c3cnc(N)nc3)nc12`, the Potency was 1310 nM (active). As to `Nc1ccccc1NC(=O)c1ccc(CNC(=O)OCc2cccnc2)cc1`, the Potency is 2140 nM (active).

Take `CCC1=C[C@@H]2CN(C1)Cc1c([nH]c3ccccc13)[C@@](C(=O)OC)(c1cc3c(cc1OC)N(C)[C@@H]1[C@@](O)(C(=O)OC)[C@H](OC(C)=O)[C@]4(CC)C=CCN5CC[C@]31[C@@H]54)C2`: the Potency is 7370 nM (active). As to `COc1ccc(C=Cc2cc(OC)c(OC)c(OC)c2)cc1O`, the Potency was 10.4 nM (active).

As to `COc1c(OCCCN2CCOCC2)ccc2c3n(c(=NC(=O)c4cnc(N)nc4)nc12)CCN3`, the Potency was 644 nM (active). In the case of `COc1ccc(-c2cc3c(C)nc(N)nc3n(C3CCC(OCCO)CC3)c2=O)cn1` (stereo not given), the “activity change, negative = cytotoxic” value is 2.91% (inactive). As for `CCCCc1nc2cc(C=CC(=O)NO)ccc2n1CCN(CC)CC`, the Potency was 2610 nM (active). Regarding `Cc1nc(N)ncc1-c1nc(N2CCOCC2)c2sc(C(C)(C)O)cc2n1`, the Potency was 1470 nM (active). On to `Cc1ccc2nc(NC(=O)CSc3nc4c(c(=O)n3-c3ccccc3)SCC4)sc2c1`, for which the “activity change, negative = cytotoxic” value is 1.9% (inactive). On to `Cc1ccc(NC(=O)C2(c3ccc4c(c3)OC(F)(F)O4)CC2)nc1-c1cccc(C(=O)O)c1`, for which the “activity change, negative = cytotoxic” value is -84.8% (inactive).

On to `CCn1cc(-c2ccnc3[nH]c(-c4cccc(CN(C)C)c4)cc23)c(-c2ccc(NC(=O)N(C)C)cc2)n1`, for which the Potency was 16500 nM (active). Regarding `CC1(C)CCC(c2ccc(Cl)cc2)=C(CN2CCN(c3ccc(C(=O)NS(=O)(=O)c4ccc(N[C@H](CCN5CCOCC5)CSc5ccccc5)c(S(=O)(=O)C(F)(F)F)c4)cc3)CC2)C1`, the “activity change, negative = cytotoxic” value is 6.08% (inactive). As to `COc1ccc(-n2nc(C(N)=O)c3c2C(=O)N(c2ccc(N4CCCCC4=O)cc2)CC3)cc1`, the “activity change, negative = cytotoxic” value is 10.3% (inactive).

`CNC(=O)c1ccc(N2C(=S)N(c3cnc(C#N)c(C(F)(F)F)c3)C(=O)C23CCC3)cc1F`: the “activity change, negative = cytotoxic” value was 2.59% (inactive). For `CC(C)(C)c1cc(C(C)(C)C)c(NC(=O)c2c[nH]c3ccccc3c2=O)cc1O`, the Potency was 16500 nM (active). As for `Cc1c(C)n(Cc2ccc(-c3ccccc3C(=O)O)cc2)c2ccc(C(=O)N[C@@H](C)c3ccc([N+](=O)[O-])cc3)cc12`, the “activity change, negative = cytotoxic” value is -10.7% (inactive). Take `Nc1ncnc2c1c(-c1cnc3[nH]ccc3c1)nn2C1CCCC1`: the Potency was 1850 nM (active). Regarding `CN(C)Cc1c(C(=O)NCCOc2ccc(C(=O)NO)cc2)oc2ccccc12`, the Potency was 1470 nM (active).

For the compound `CCOc1cc2ncc(C#N)c(Nc3ccc(F)c(Cl)c3)c2cc1NC(=O)C=CCN(C)C`, the Potency was 104 nM (active). `CN(C)CC(C)(C)CNc1nn2c(-c3ccccc3)nnc2cc1C1CCC1`: the “activity change, negative = cytotoxic” value is 2.78% (inactive). For the compound `COc1cccc2nc(-c3cccs3)nc(NN3C(=O)C=C(C)C3=O)c12`, the Potency was 2930 nM (active).

In the case of `Cc1cnc(Nc2ccc(F)cc2Cl)nc1-c1c[nH]c(C(=O)N[C@H](CO)c2cccc(Cl)c2)c1`, the “activity change, negative = cytotoxic” value was -66.5% (inactive).

With `Cc1ccc(-c2ncn(-c3ccc(Nc4nccc(-c5cccc(N6CCOCC6)c5)n4)cc3)n2)cn1`, the Potency is 107 nM (active).

In the case of `CNC(=O)c1c(F)cccc1Nc1nc(Nc2cc3c(cc2OC)CCN3C(=O)CN(C)C)nc2[nH]ccc12`, the Potency is 3690 nM (active). For `O=C(NC1CCNCC1)c1[nH]ncc1NC(=O)c1c(Cl)cccc1Cl`, the Potency was 2690 nM (active). Consider `Cc1c(NC(=O)OC[C@@H]2COCCN2)cn2ncnc(Nc3ccc4c(cnn4Cc4cccc(F)c4)c3)c12`, for which the “activity change, negative = cytotoxic” value is 4.94% (inactive). In the case of `Cc1[nH]c2ccccc2c1CCNCc1ccc(C=CC(=O)NO)cc1`, the Potency was 233 nM (active). Regarding `Cc1[nH]nc2ccc(-c3cncc(OC[C@@H](N)Cc4ccccc4)c3)cc12`, the Potency was 4650 nM (active). Turning to `COC(=O)[C@]12CCC(C)(C)C[C@@H]1[C@@H]1C(=O)C=C3[C@@]4(C)C=C(C#N)C(=O)C(C)(C)[C@@H]4CC[C@@]3(C)[C@]1(C)CC2`, the Potency was 3690 nM (active).

As to `CC1(C)OC2=C(C(=O)c3ccccc3C2=O)[C@H](NCc2ccccc2)[C@H]1O`, the Potency is 8270 nM (active).

(Values after PubChem BioAssay (NCATS).)
